# Where “and” joins values, the source holds several entries; their conditions need not be identical. Identical values can stand only once. Inconclusive results are not listed. Calls of active or inactive are those of the source. Unless noted, the limit is not given here; nearly all actives have AC50 up to about 27 µM.
# Tested on: not listed separately
# Experiment: P. berghei load reduction in hepatocytes – cell-based, HepG2, luciferase luminescence, HepG2 viability, primary screen (AID 624349; in the data active = parasite load remaining mostly below about 12%, no sharp cut-off; inactive = mostly above about 10%;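 also: 100% = mean of DMSO negative control wells on the same plate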)
# Details: P. berghei liver stage in HepG2, luciferase luminescence, concentration not given here; parasite load remaining: stronger effect = lower value; viability: measured here: HepG2 viability without parasites
Structure (SMILES),viability,parasite load remaining
N#Cc1c(C2CCNCC2)cc(-c2c(O)cccc2OCC2CC2)nc1N,88.8%,29.7% (inactive)
NC[C@@H]1O[C@H](O[C@H]2[C@@H](O)[C@H](O[C@@H]3[C@@H](O)[C@H](N)C[C@H](N)[C@H]3O[C@H]3O[C@H](CN)[C@@H](O)[C@H](O)[C@H]3N)O[C@@H]2CO)[C@H](N)[C@@H](O)[C@@H]1O,48% and 104%,49.2% (inactive) and 45.9% (inactive)
O=C(Nc1nc2ccccc2n1CCN1CCOCC1)c1cccc([N+](=O)[O-])c1,151%,33.2% (inactive)

# Tested on: Hepatitis C virus NS3 helicase
# Experiment: blockers of NS3h binding to ssDNA – biochemical, fluorescence polarization, LOPAC1280 library, primary screen (AID 687035; in the data active = inhibition above about 37%)
# Details: Purified HCV NS3 helicase, Cy5-dT15 ssDNA binding fluorescence polarization; stronger effect = higher value; concentration not given here
row,Structure (SMILES),inhibition
1,Nc1nc(N)c(N=O)c(OCC2CCCCC2)n1,-2% (inactive)
2,O=c1[nH]c(=O)n([C@H]2C[C@H](O)[C@@H](CO)O2)cc1/C=C/Br,-1% (inactive)
3,O=C(Nc1nc2ccccc2n1CCN1CCOCC1)c1cccc([N+](=O)[O-])c1,-2% (inactive)

# Tested on: not listed separately
# Experiment: compounds altering Cy5-DNA-NS3h complex signal – biochemical, LOPAC1280, artefact control for HCV NS3 helicase inhibitor project (AID 687037; call rule not given here)
# Details: Cy5-DNA-NS3h complex fluorescence interference counterscreen
row,Structure (SMILES),fluorescence ratio (interference)
1,Nc1nc(N)c(N=O)c(OCC2CCCCC2)n1,0.9 (inactive)
2,O=c1[nH]c(=O)n([C@H]2C[C@H](O)[C@@H](CO)O2)cc1/C=C/Br,1 (inactive)
3,O=C(Nc1nc2ccccc2n1CCN1CCOCC1)c1cccc([N+](=O)[O-])c1,1.1 (inactive)

# Tested on: not listed separately
# Experiment: viability loss in pontine glioma line – cell-based, JHH-DIPG-1, MIPE4.0, CellTiter-Glo, qHTS, dose response (AID 1347062);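 as to AC50: cells exposed to compound for two days before readout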
# Details: JHH-DIPG-1 viability, CellTiter-Glo ATP luminescence
Structure (SMILES),outcome,AC50
CN[C@@H]1[C@@H](O)[C@@H](O[C@@H]2[C@@H](O)[C@H](O[C@H]3O[C@H](CN)[C@@H](O)[C@H](O)[C@H]3O)[C@@H](N)C[C@H]2NC(=O)[C@@H](O)CN)OC[C@]1(C)O,inactive,
COc1cc(OC)cc(-c2ccc3ncc4ccc(=O)n(-c5ccc(N6CCNCC6)c(C(F)(F)F)c5)c4c3c2)c1,,16.6 µM (active)
COc1ccc2c(Oc3ccc(NC(=O)c4c(C)n(CC(C)(C)O)n(-c5ccccc5)c4=O)cc3F)ccnc2c1,inactive,
CC(C)N(CC[C@H](c1ccccc1)c1cc(CO)ccc1O)C(C)C,inactive,
CNC1[C@@H](O)C(O[C@@H]2C(O)C(O[C@H]3O[C@H]([C@@H](C)NC)CC[C@H]3N)[C@@H](N)C[C@H]2N)OC[C@]1(C)O (some centres not stated),inactive,
O=c1[nH]nc(OCCCc2ccc(Cl)cc2)c(NCc2cccnc2)c1Br,,23.5 µM (active)
Cc1cn([C@@H]2O[C@H](CO)[C@@H](O)[C@@H]2F)c(=O)[nH]c1=O,inactive,
Nc1nc(N)c(N=O)c(OCC2CCCCC2)n1,,14.8 µM (active)
CC/C=C\C[C@H]1C(=O)CC[C@@H]1CC(=O)OC,inactive,
CC(C)(C)c1nc(-c2cccc(NS(=O)(=O)c3c(F)cccc3F)c2F)c(-c2ccnc(N)n2)s1,inactive,
N#Cc1c(C2CCNCC2)cc(-c2c(O)cccc2OCC2CC2)nc1N,,23.5 µM (active)
CC(C)(C)[C@H](NC(=O)c1ccc(N)c(Cl)c1)C(=O)N1CCC[C@H]1C(=O)N[C@H](C#N)CC(=O)O,inactive,
COc1cc2c(cc1Cc1cccc(Cl)c1F)c(=O)c(C(=O)O)cn2[C@H](CO)C(C)C,inactive,
CCCn1c(=O)c2[nH]c(-c3cnn(Cc4cccc(C(F)(F)F)c4)c3)nc2n(CC)c1=O,inactive,
CC(=O)NCCC(=O)N[C@@H](CCC(N)=O)C(=O)N[C@@H](CO)C(=O)N[C@@H](CCC(N)=O)C(=O)N[C@@H](CCC(N)=O)C(=O)N[C@H](C(=O)N[C@@H](Cc1ccccc1)C(=O)N[C@]1(C)CCCCCC/C=C\CCC[C@@](C)(C(=O)N[C@@H](CCC(N)=O)C(=O)N[C@@H](CC(N)=O)C(N)=O)NC(=O)[C@H](CC(C)C)NC(=O)[C@H](CC(C)C)NC(=O)[C@@H](CCCNC(=N)N)NC(=O)[C@H](Cc2c[nH]c3ccccc23)NC(=O)[C@H](CC(C)C)NC(=O)[C@H](CC(N)=O)NC1=O)[C@H](C)O,inactive,
COCCOC(=O)C1=C(C)NC2=C(C(=O)CC(c3ccccc3OC)C2)C1c1cccc(O)c1 (configuration not stated),inactive,
C=CC(=O)Nc1cccc(Nc2nc(NC3CCC(N(C)C)CC3)nc3c2ncn3C(C)C)c1 (configuration not stated),,0.187 µM (active)
CCOc1cc(N2CCC(O)CC2)ccc1Nc1ncc2c(n1)N(C)c1ccccc1C(=O)N2C,,7.43 µM (active)
NS(=O)(=O)c1ccc(NC2=CC(=O)c3ccccc3C2=O)cc1,inactive,
COc1cc(Cl)cn2c(-c3cccc(NC4CNC4)n3)cnc12,inactive,

Structure (SMILES),outcome,AC50
Fc1ccc(CNc2ncnc3ccc(F)cc23)cc1,inactive,
CC(O)[C@@H]1NC(=O)[C@H](CCCCN)NC(=O)[C@@H](Cc2c[nH]c3ccccc23)NC(=O)[C@H](Cc2ccccc2)NC(=O)[C@@H](NC(=O)[C@H](N)Cc2ccccc2)CSSC[C@@H](C(=O)N[C@H](CO)[C@@H](C)O)NC1=O (some centres not stated),inactive,
O=c1[nH]c(=O)n([C@H]2C[C@H](O)[C@@H](CO)O2)cc1/C=C/Br,inactive,
Cc1ccc(-n2[nH]c(C)c(N=Nc3cccc(-c4cccc(C(=O)O)c4)c3O)c2=O)cc1C,inactive,
CCc1nc(-c2cccc(C)c2)c(-c2ccnc(NC(=O)c3ccccc3)c2)s1,inactive,
COc1ccc(C(=O)CC2(O)C(=O)Nc3c(Cl)ccc(Cl)c32)cc1 (configuration not stated),,6.62 µM (active)
CC(=O)NC(C)c1ccc(Oc2ccc(OC(C)C)cc2)cc1 (configuration not stated),inactive,
CC(=O)N(C)C1(c2ccccc2)CCN(CCC[C@]2(c3ccc(Cl)c(Cl)c3)CCCN(C(=O)c3ccccc3)C2)CC1,,29.6 µM (active)
c1ccc(CNc2nc(N3CCOc4ccccc43)nc3c2CCCC3)cc1,inactive,
CCCCOCCOc1nc(-c2ccc(C(=O)O)c(F)c2)sc1C,inactive,
Nc1ncnc2c1c(-c1cccc(OCc3ccccc3)c1)cn2C1CC(CN2CCC2)C1 (configuration not stated),,11.8 µM (active)
COc1cc(C(=O)N2CCC(N3CCN(C)CC3)CC2)ccc1Nc1ncc2c(n1)N(C)c1ccccc1C(=O)N2C,,16.6 µM (active)
NC[C@@H]1O[C@H](O[C@H]2[C@@H](O)[C@H](O[C@@H]3[C@@H](O)[C@H](N)C[C@H](N)[C@H]3O[C@H]3O[C@H](CN)[C@@H](O)[C@H](O)[C@H]3N)O[C@@H]2CO)[C@H](N)[C@@H](O)[C@@H]1O,inactive,
C[C@@H](Cc1cc2c(c(C(N)=O)c1)N(CCCO)CC2)NCCOc1ccccc1OCC(F)(F)F,inactive,
Cc1ccccc1C(C(=O)NC1CCCCC1)N(C(=O)CNc1ccc(C#N)cc1)c1cccc(F)c1 (configuration not stated),inactive,
CC(C)(C)NC(=O)Nc1cccc(Nc2ncc(F)c(NC(C)(C)CO)n2)c1,inactive,
COc1ccc(-c2c(-c3ccc(O)cc3O)n[nH]c2C)cc1,inactive,
C[C@H](c1ccc(F)cc1CCCC(=O)O)N(c1cc(F)ccc1F)S(=O)(=O)c1ccc(Cl)cc1,inactive,
O=C(Nc1nc2ccccc2n1CCN1CCOCC1)c1cccc([N+](=O)[O-])c1,,14.8 µM (active)
CC(=O)Nc1sc2c(c1-c1nc3ccccc3s1)CNC2,,23.5 µM (active)
